Measurements as given in paper PMC13494018.

Each binder was assayed against CD276, Q5ZPR3.
CD276, Q5ZPR3, sequence (Q5ZPR3 whole entry): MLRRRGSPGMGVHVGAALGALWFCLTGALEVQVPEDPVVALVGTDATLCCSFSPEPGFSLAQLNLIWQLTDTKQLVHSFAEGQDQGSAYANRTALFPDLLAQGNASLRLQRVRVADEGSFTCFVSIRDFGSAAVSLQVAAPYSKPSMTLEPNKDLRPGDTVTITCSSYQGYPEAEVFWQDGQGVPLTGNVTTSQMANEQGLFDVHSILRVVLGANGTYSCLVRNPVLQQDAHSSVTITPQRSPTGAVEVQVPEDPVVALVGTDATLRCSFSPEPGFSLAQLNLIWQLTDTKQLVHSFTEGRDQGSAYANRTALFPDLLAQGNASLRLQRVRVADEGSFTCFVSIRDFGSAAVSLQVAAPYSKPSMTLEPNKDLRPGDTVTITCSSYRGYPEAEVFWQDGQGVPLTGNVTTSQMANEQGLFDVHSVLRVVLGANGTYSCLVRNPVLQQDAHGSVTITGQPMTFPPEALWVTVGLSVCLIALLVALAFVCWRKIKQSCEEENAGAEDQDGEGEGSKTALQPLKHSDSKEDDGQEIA

Binder | binding in a display sort
design_621_7e0052dc-ae49-49a0-b99f-9f3ee649cc2f_1041_dldesign_0_cycle1_af2pred (protein) DPAAVAAAEDMWAIAQQTWAAFTANAATITPAQARQYAAVFATAAVAMEDAARRVSPELAVGYRARAAEMRARAAAARAAAAA | not found (inactive)
design_621_7e0052dc-ae49-49a0-b99f-9f3ee649cc2f_452_dldesign_0_cycle1_af2pred (protein) EEDERRAEELRRRAEEMLEAAKRAASLPPAERARLLGEAARVVEEARELAERDPRYRPVYDLAVAAFNALATAVGRALAAAA | not found (inactive)
design_621_7e0052dc-ae49-49a0-b99f-9f3ee649cc2f_1427_dldesign_0_cycle1_af2pred (protein) AAAAAEAAALAQINALTATAVAAAKDPATQPVANAALGQASALAIAQHKVDPAAGAKASQALAAGVEATAAARAAAKAAAAAAAA | not found (inactive)
design_621_7e0052dc-ae49-49a0-b99f-9f3ee649cc2f_501_dldesign_0_cycle1_af2pred (protein) GAEQVAFQTIVAGARHAARLENEEAAKEIAKVYADIAANLSKETQQKVLEAAKKIAKETEAGKKNGEIVVKELEKALEA | not found (inactive)
design_621_7e0052dc-ae49-49a0-b99f-9f3ee649cc2f_1226_dldesign_0_cycle1_af2pred (protein) MEAEEYLEKAKEAAEKAKEAAAKGDLAAANAYLGKAIEYAAKAQEVGTPEIAEKANAELARAVKAVQAVAAKVAAA | not found (inactive)
design_621_7e0052dc-ae49-49a0-b99f-9f3ee649cc2f_624_dldesign_0_cycle1_af2pred (protein) AEAAKKKVEELLAKAKEEAKKALEDPANIEKYRAEMSKLIAEANRIGIASTPEVNTLAGSGIEEVLKLLDEAVKKAK | not found (inactive)
design_621_7e0052dc-ae49-49a0-b99f-9f3ee649cc2f_687_dldesign_0_cycle1_af2pred (protein) ALEEALERLKKQAEEAEKAGDKEAAKLAKKGAEQMEKAKTDPVAAMQALLAAAAEADKLAPKVGKVANRVAIEAIRGANAIFRAAQ | not found (inactive)
design_621_7e0052dc-ae49-49a0-b99f-9f3ee649cc2f_1174_dldesign_0_cycle1_af2pred (protein) AEKDEIVEKLLRAAGTATYVAYAFKDDAATKAKATATNQKAREAIQLLGTDFSPEAVALAKEAIEDAEKLKAELEAAQA | not found (inactive)
design_621_7e0052dc-ae49-49a0-b99f-9f3ee649cc2f_1483_dldesign_0_cycle1_af2pred (protein) AEAERLLAEARAAVAKGRAAGLAAAEAGLGAALEAARAMDAEARALAAAAEAAGHPEVAEEIRRAAGAAINEVLARASQVALAKAA | not found (inactive)
design_622_fcc41892-afde-4fb9-b6e8-b664fffd6a75_169_dldesign_0_cycle1_af2pred (protein) AQRETIKNGILAMMRALALALDDPEKREEMIEALAGIAAQLPKEEGVRVIKEAAKEVAAKYPEKAEEILEAGERAVELAKKLS | not found (inactive)
design_621_7e0052dc-ae49-49a0-b99f-9f3ee649cc2f_591_dldesign_0_cycle1_af2pred (protein) GEEEEKKKEVIEKRQEVLKLLAEAVRVGMEADPELASKAASESLELIAKADKYLKEGKYEEALAELEKAKEYVEKMLKEAKALLAAKL | not found (inactive)
design_621_7e0052dc-ae49-49a0-b99f-9f3ee649cc2f_1508_dldesign_0_cycle1_af2pred (protein) AKEEEEEAKKKAESVKKMVEVAKALAEYAKKSTDPQVAKIAANAAIGLANNAIEVGKKYPEAEPYAKEAEKVKEEAKKVIEEK | not found (inactive)
design_621_7e0052dc-ae49-49a0-b99f-9f3ee649cc2f_449_dldesign_0_cycle1_af2pred (protein) SSNVEKAKELARNLTESAALDPASGALAGRALLAAARNAAAALTPEQSAALAAELRAAVAANQPADPEARALFEQAAAVLAA | not found (inactive)
design_622_fcc41892-afde-4fb9-b6e8-b664fffd6a75_148_dldesign_0_cycle1_af2pred (protein) GAAEEAAKVAAKGKALTDQAAAGDLETANALLGEALALLEEVARTGSPEAVAAAQAAVAALSKVVLAKAAA | not found (inactive)
design_621_7e0052dc-ae49-49a0-b99f-9f3ee649cc2f_1261_dldesign_0_cycle1_af2pred (protein) AADSVALGQANAEAMLAVADPSQLPAAAAAIAAASPAVAERARRIGLRLAEAAGADVAAFRAAYDAAVAAAKA | not found (inactive)
design_622_fcc41892-afde-4fb9-b6e8-b664fffd6a75_256_dldesign_0_cycle1_af2pred (protein) SAAAVAAAAAAASARQASAALEEALATGTPEEVLRAAETALKMAEVLAWAGEQSPAAQAALDALRAKAEAARKAVAAA | not found (inactive)
design_621_7e0052dc-ae49-49a0-b99f-9f3ee649cc2f_505_dldesign_0_cycle1_af2pred (protein) AAAAAARAAALAVRDKYAAKAKEYAAEAEKYAPTDARVKELLDQGKAEAAKGDAALAAGDYAAAEGYYALAYAYYSAALNRALA | not found (inactive)
design_622_fcc41892-afde-4fb9-b6e8-b664fffd6a75_254_dldesign_0_cycle1_af2pred (protein) VDPEAQAKAEAEKMLEETKKAAEESPELAAETLNKGMAEMVKLAQANPEANEIYMKYGIEAAKKASEYIKELQEKRA | not found (inactive)
design_621_7e0052dc-ae49-49a0-b99f-9f3ee649cc2f_741_dldesign_0_cycle1_af2pred (protein) MEELKKAAEAAEKLAEVTLAIAKQADPKLAEKAKKLKEEVKKVYEEGKKDPSTAKEKLKELEKLSKEITELAAEASKLAVAKAA | not found (inactive)

Binder | binding in a display sort
design_621_7e0052dc-ae49-49a0-b99f-9f3ee649cc2f_1898_dldesign_0_cycle1_af2pred (protein) ALAEAQRRAERLEREVEEAERRIEEHADDAERLEELAERLERLAHEALRLAATAPNEVAQRAVEIAERAARAAERARATAERLR | not found (inactive)
design_621_7e0052dc-ae49-49a0-b99f-9f3ee649cc2f_590_dldesign_0_cycle1_af2pred (protein) SERKESVDAGVKAAADIGKYQAKEIAKEDPEKGAAYLKEVEETYEKALASSPEEAFALTNAAFRANAKLAAAAAAKKAAAA | not found (inactive)
design_621_7e0052dc-ae49-49a0-b99f-9f3ee649cc2f_896_dldesign_0_cycle1_af2pred (protein) SAAAAAAAAAKAVAAKTAEALVKQAEALIKEAEKSTKEEGLKLRKAAAENYKLAGTLYEQAGDTATAKKLKEEGEKVEKEAEEKA | not found (inactive)
design_621_7e0052dc-ae49-49a0-b99f-9f3ee649cc2f_2346_dldesign_0_cycle1_af2pred (protein) AEVAEIAKKTAEEVKKLIEAGAPAEEAAAVLNAGIAAVIKAAKAAGPASAADLGKAMDIFKETAELIVAYERERAAEAA | not found (inactive)
design_621_7e0052dc-ae49-49a0-b99f-9f3ee649cc2f_1478_dldesign_0_cycle1_af2pred (protein) AQALLDGVKRSSELAKEAEKYDPEAGKKILEVRTKGSAEASAVAVAGGTDAAVAAIAEKAAEEAKKLYEEAKKRAEERERE | not found (inactive)
design_621_7e0052dc-ae49-49a0-b99f-9f3ee649cc2f_1985_dldesign_0_cycle1_af2pred (protein) MAEEAEKLKKEAEKEFEKLKAEAKKYAAANGAKGQLAYQAVVGTGRSALDSLEALADDPERAKKTVEQLLAVAKDLVKSAAA | not found (inactive)
design_621_7e0052dc-ae49-49a0-b99f-9f3ee649cc2f_1562_dldesign_0_cycle1_af2pred (protein) EEKKEEARERGEELVKEAEELAEKAAATSALAAMEAAEYALEVQQEIVELYSEAGDEEGLEEFSARVNKIVAYLQKAALEAQKAEA | not found (inactive)
design_621_7e0052dc-ae49-49a0-b99f-9f3ee649cc2f_1278_dldesign_0_cycle1_af2pred (protein) AANAAEQAARLGKALASAAKNAIEAGNLESARKIAEVAVAAGEEAAELAVKYLEAEDPEAGKIFRELVEEEKARRAAEAA | not found (inactive)
design_621_7e0052dc-ae49-49a0-b99f-9f3ee649cc2f_1011_dldesign_0_cycle1_af2pred (protein) DLEKKAKEHLEKAKKLAEKAAASNAAEASVYLSQAIEEASKAVELAKKAGPELYKKYSEEATKLVQRASKAVMAKAQAAA | not found (inactive)
design_621_7e0052dc-ae49-49a0-b99f-9f3ee649cc2f_2499_dldesign_0_cycle1_af2pred (protein) AAAQQTFQNFLGYATLAAAYLATVDPAAAEELMALAAKARADPEKAKEYFAKAKELLTKHLDKLAAYSPEAGQAAQNAIDAANTLL | not found (inactive)
design_621_7e0052dc-ae49-49a0-b99f-9f3ee649cc2f_2068_dldesign_0_cycle1_af2pred (protein) DETLKKAKEALKKAAKAAKKIGDEEIAKKVEEALKLLTPESAELALAMAEALLASLKTADGKENAAKIATALRSGVANVAAA | not found (inactive)
design_622_fcc41892-afde-4fb9-b6e8-b664fffd6a75_178_dldesign_0_cycle1_af2pred (protein) AAAAKAAAAAAAKAQTAEARALVEEAERLAETDPELAIEVARRAIALANRAALAAQRIGDAATAAEAMAVAERAAEVLTRAGRRARA | not found (inactive)
design_621_7e0052dc-ae49-49a0-b99f-9f3ee649cc2f_1792_dldesign_0_cycle1_af2pred (protein) EEAARQALLEAVTKTAIDLIKKADEAAKTDPAQAELYAYQAASLIASVLHQDPEKGKEVLEIAKKSAFGELITKKTEEMLKKIDAA | not found (inactive)
design_621_7e0052dc-ae49-49a0-b99f-9f3ee649cc2f_1640_dldesign_0_cycle1_af2pred (protein) GKKEEADKLVEEGNKLFEEAEALAKEGKVAEGSSKLIEGIKLYAEAAKLYREVDPAKADELYATAHAKSAKVNKLLLAAAR | not found (inactive)
design_621_7e0052dc-ae49-49a0-b99f-9f3ee649cc2f_2349_dldesign_0_cycle1_af2pred (protein) GEQALQIARAAYVSAKNLLKDAEATENLEDAEKLAELAEAMAKQALEVAKAAAAQSAEAVEYAKKAKEYAEEAKKLVEEKKKA | not found (inactive)
design_621_7e0052dc-ae49-49a0-b99f-9f3ee649cc2f_1809_dldesign_0_cycle1_af2pred (protein) GAELVRRTIEASARTARRAVEEARERAKTPEEVEAAAESARRILQVAVDIGANYPEVAGEAEELAAEVGEEAERTLEEARKEY | not found (inactive)
design_621_7e0052dc-ae49-49a0-b99f-9f3ee649cc2f_606_dldesign_0_cycle1_af2pred (protein) DVAEVLVRTAQAVARQAQAAAALSPEEALAVAQANQQTVAVLLAAAKAAGSAEAVAAAQQAQATVAAVIAAAQARLAA | binds (active)
design_622_fcc41892-afde-4fb9-b6e8-b664fffd6a75_7_dldesign_0_cycle1_af2pred (protein) NEHLKEAAKHLEKAIEADAETALQLAQEALSHLLAALREASPEVRPLVEEAISHVTQALVYLSEGGETVEKGREELKKALEHAEKAAA | not found (inactive)
design_621_7e0052dc-ae49-49a0-b99f-9f3ee649cc2f_2237_dldesign_0_cycle1_af2pred (protein) MREEINRRMVELSGRINALFPYAQQDPEVNALLGKALGDLLEAHATPDPEEAAELVERAEEYVEAAEARAAALAA | not found (inactive)
